Hit rate of the full screen: of about 13,000 compounds, about 3,200 (25%) showed an effect of 50% or more. Some of the results follow.
Each compound was assayed on P. falciparum stage V gametocytes. Conditions: 48 h, 5 µM; inhibitor.
Design: BacTiter-Glo ATP luminescence viability of purified stage V gametocytes in 384-well plates, per cent inhibition versus DMSO

| SMILES | % Inhibition |
| --- | --- |
| COc1ccc(-c2csc3nc(C)nc(Cl)c23)cc1OC [TCMDC-125523] | -37.7% |
| COc1ccc(CN2CCCC(OC(c3ccc(F)cc3)c3ccc(F)cc3)C2)c(O)c1 (stereo not shown) [TCMDC-136166] | 23.2% |
| CCc1c(C)nc(-n2nc(C)cc2NC(=O)C(CC)c2ccccc2)[nH]c1=O (stereo not drawn) [TCMDC-124935] | 27.05% |
| COc1ccc2nccc([C@@H](O)CN3CCC(NC(=O)c4cc5c(F)cc(F)cc5[nH]4)CC3)c2n1 [TCMDC-134945] | -17.57% |
| CCCCc1cc(NCc2ccncc2)nc(Nc2ccc(C)cc2)n1 [TCMDC-134000] | -5.693% |
| CC[C@H]1CN2CC[C@H]1C[C@H]2[C@H](O)c1cc(N2CCCC2)nc2ccc(OC)cc12 [TCMDC-141217] | -33.27% |
| CS(=O)(=O)N1CC2(CCN(CCC(NC(=O)Nc3ccccc3)c3ccc(Cl)c(Cl)c3)CC2)c2ccccc21 (stereo not drawn) [TCMDC-141766] | 12.26% |
| CCc1ccc(NC(=O)c2cccc(CN3CCCN(Cc4ccc(OC)cc4)CC3)c2)cc1 [TCMDC-135990] | -23.52% |
| CC(=O)N(Cc1ccc(-c2ccc(CNCCc3ccccc3)cc2)cc1)C1CCN(Cc2ccccc2)CC1 [TCMDC-140530] | 41.5% |
| C[C@@H](CC1CCCCC1)NCc1cccc(NS(=O)(=O)c2ccc(O)c(-c3ccno3)c2)c1 [TCMDC-141485] | 41.65% |
| Cc1cc(NC(=O)c2ccco2)ccc1OC1CCN(Cc2ccc(F)cc2)C1 (stereo not shown) [TCMDC-133760] | 22.57% |
| Oc1ccc(CCCNc2nc(NCc3ccccc3-c3ccccc3)nc(NC3CCNCC3)n2)cc1 [TCMDC-133389] | 58.76% |
| CCN(CC)CCN(Cc1ccc(-c2ccc(C(F)(F)F)cc2)cc1)C(=O)Cn1c(CCc2cccc(F)c2F)nc(=O)c2cc(F)c(F)cc21 [TCMDC-141089] | 67.52% |
| O=C(O)C(F)(F)F.c1cc(-c2ccc(CN3CCN(c4ccncc4)CC3)cc2)cc(-c2nc3ccccc3[nH]2)c1 [TCMDC-132556] | 5.696% |
| CCc1ccc(CN2CCC(CNC(=O)c3cc(-c4ccccc4F)cs3)C2)cc1 (stereo not shown) [TCMDC-134431] | 96.16% |
| CN(C)c1ccc(OCCCCCCOc2ccccc2)cc1 [TCMDC-138000] | -96.23% |
| CCCCN(CCCC)CCCN(CCCN(CCCC)CCCC)c1cc(C)nc(Nc2ccc(Cl)cc2)n1 [TCMDC-137487] | 97.2% |
| CCc1c(C)nc(-n2nc(C)cc2NC(=O)C2c3ccccc3Oc3ccccc32)[nH]c1=O [TCMDC-124932] | -24.15% |
| Cc1ccccc1-c1nc2c(CN3CCC(O)(c4ccccc4)CC3)c(O)ccc2[nH]1 [TCMDC-136533] | 40.24% |
| CNC(=O)C(C)N(c1ccc(Cl)cc1)c1nc(C(C)(C)C)cs1 (stereo not drawn) [TCMDC-125380] | 52.18% |
| O=C(Cc1ccc[n+]([O-])c1)Nc1cccc(-c2cccc(-c3nc4cc(C(F)(F)F)ccc4[nH]3)c2)c1 [TCMDC-136990] | -75.57% |
| Cn1cc(-c2ccccc2C(=O)O)c(=O)c2cc(Cl)ccc21 [TCMDC-123861] | 6.577% |
| Cc1ccccc1-c1cc(=O)c2cc(NC(=O)c3cccs3)ccc2o1 [TCMDC-124947] | 11.18% |

| SMILES | % Inhibition |
| --- | --- |
| Fc1ccc(-c2cncc(Nc3ccncc3)n2)cc1 [TCMDC-134499] | 21.35% |
| CC(=O)Nc1ccc(C(=O)Nc2ccc(-c3cccc(-c4nc5c(C)cccc5[nH]4)c3)cc2)cn1 [TCMDC-136831] | 74.93% |
| CS(=O)(=O)CCCNCc1ccc(-c2cc3c(Nc4ccc(OCc5ccccc5)cc4)ncnc3cn2)o1 [TCMDC-138081] | 11.38% |
| CC(O)c1cccc(-c2ccc(Nc3ccnc4cc(-c5nccs5)ccc34)cc2)c1 (stereo not shown) [TCMDC-138331] | -54.01% |
| CCCCCN1CCC(CNS(=O)(=O)c2ccc(C(=O)Nc3cccc(C(F)(F)F)c3)cc2)CC1 [TCMDC-132775] | -3.109% |
| CCC(C)NC(=O)Cn1c2ncccc2c(=O)n1-c1ccc(C)cc1 (stereo not shown) [TCMDC-124738] | -0.9664% |
| Nc1nc(N)c2c(ccc3c2ncn3Cc2ccccc2)n1 [TCMDC-137749] | 33.84% |
| Oc1ccc(CCNc2nc(NCc3ccccc3-c3ccc(C(F)(F)F)cc3)nc(N3CCNCC3)n2)cc1 [TCMDC-138323] | -0.8501% |
| CCCCCCCc1cc(O)c2c3c(c(=O)oc2c1)CN(C)CC3 [TCMDC-124145] | 8.32% |
| CC(=O)Nc1ccc(OCCCCCOc2ccc(NC(C)=O)cc2Cl)c(Cl)c1 [TCMDC-137222] | -37.52% |
| Cc1cccc2[nH]c(-c3cccc(-c4ccc(NC(=O)Nc5ccsc5)cc4)c3)nc12 [TCMDC-133211] | 22.09% |
| COc1ccc(C2C(C(=O)Nc3cc(C)ccc3OC)c3ccccc3C(=O)N2C)cc1 (stereo not shown) [TCMDC-123595] | 25.42% |
| O=C(Nc1ccc(CCNC2=NCCN2)cc1)Nc1ccc(CCNC2=NCCN2)cc1 [TCMDC-137205] | 10.33% |
| CC1(C)N=C(NC(=O)c2ccc([N+](=O)[O-])cc2)N=C(N)N1OCc1ccc2ccccc2c1 [TCMDC-131580] | 48.26% |
| C=CCN1C(=O)C(=Cc2cc(Br)ccc2O)SC1=Nc1ccccc1 [TCMDC-124119] | 53.26% |
| Fc1cc(Cl)ccc1Nc1ccnc2cc(-c3ccc(CN4CCOCC4)o3)ccc12 [TCMDC-138393] | 99.43% |
| Oc1ccc(CN2CCN(CCOC(c3ccccc3)c3ccccc3)CC2)cc1Cl [TCMDC-135690] | -0.9629% |
| CN(C)C(=O)CC(=O)NCc1c(Cl)cccc1Cl [TCMDC-131769] | -6.865% |
| COc1ccc(CNc2nc(NCc3ccc(C(F)(F)F)cc3)c3cc(OC)c(OC)cc3n2)cc1OC [TCMDC-132016] | 104.7% |
| CCCNCc1ccc(-c2ccc(CN(CCOC)C(=O)CC3CCCC3=O)cc2)nc1 (stereo not drawn) [TCMDC-141532] | 3.565% |
| O=[N+]([O-])c1cc(C(c2ccc(O)c([N+](=O)[O-])c2)C(Cl)(Cl)Cl)ccc1O [TCMDC-124158] | 25.13% |
| O=C(/C=C/c1ccc(Cl)c(Cl)c1)NCCCCN1CCCN(C(=O)Nc2ccc(C(F)(F)F)cc2)CC1 [TCMDC-135930] | -28.77% |
| COc1ccc(Cl)cc1N1CCN(CCCNC(=O)c2ccc(-c3nc4cc(Cl)c(C)cc4[nH]3)c(F)c2)CC1 [TCMDC-140030] | -22.25% |

Source: PMC4552634, “A New Set of Chemical Starting Points with Plasmodium falciparum Transmission-Blocking Potential for Antimalarial Drug Discovery” (PLoS ONE, 2015)
